# From PubChem BioAssay AID1952 (The Scripps Research Institute Molecular Screening Center, 2009)
# Screen size: about 2,400 compounds; about 1,200 (50%) were called active. So high a share suggests a set chosen from earlier hits. The list is a sample of the results. A number with no mark means an inactive call. Rule as the data show it: active = inhibition above about 24%; inactive = the rest.
# Target: Neuropeptides B/W receptor type 1 (Homo sapiens) (UniProt P48145)
# Experiment: blockers of human NPBW1 receptor – cell-based, fluorescence, single concentration, confirmation (AID 1952);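 also: stimulated with the GPR7 agonist NPW; 0% = agonist plus vehicle and 100% = vehicle alone without agonist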
# Conditions: GPR7-expressing cells, calcium fluorescence antagonist mode; at 4.4 µM; hits give high values
# Chain of Neuropeptides B/W receptor type 1 (Homo sapiens) (P48145 whole entry, looked up): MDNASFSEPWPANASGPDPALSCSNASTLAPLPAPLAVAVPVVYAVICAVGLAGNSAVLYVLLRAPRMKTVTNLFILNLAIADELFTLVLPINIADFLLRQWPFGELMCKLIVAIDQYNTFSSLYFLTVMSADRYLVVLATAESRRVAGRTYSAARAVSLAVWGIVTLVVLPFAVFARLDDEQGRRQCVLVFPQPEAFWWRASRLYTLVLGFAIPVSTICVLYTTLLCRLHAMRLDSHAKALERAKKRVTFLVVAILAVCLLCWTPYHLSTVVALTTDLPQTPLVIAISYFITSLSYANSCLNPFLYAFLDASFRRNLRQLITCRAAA
row,SMILES,inhibition
1,CCOC(=O)C1(Cc2ccc(Cl)cc2)CCN(C(C)CCn2cccn2)CC1 (stereo not drawn),18.4%
2,COc1ccc(Br)cc1CNCCc1cccc(Cl)c1,32.7% (active)
3,CCOc1ccc(-c2cc(C)[n+](CCN(CC)CC)c(-c3ccc(OCC)cc3)c2)cc1,41.8% (active)
